According to PubChem BioAssay (NCATS):
Results filed as inconclusive are left out. Calls of active or inactive are those of the source. Unless noted, calls come from the whole dose curve; as a rule, active = well fitted inhibition curve with a large enough effect; inconclusive = small, poorly fitted or top-dose-only effect; inactive = flat fitted curve, though single readings scatter.

Key:
[1] = Drug repurposing screens with cells derived from glioblastoma tumor samples (AID 1345199); conditions: GBM patient neurospheres viability, ATP luminescence, 48 h; note: % is set by controls: 0 for no effect and ±100 for the full control effect; nearly all actives have a fitted effect of over 40% in size
How it was run: (§1)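 Primary testing used CD133+ neurospheres from four GBM patients, seven concentrations, 48 h exposure and ATP-based viability; confirmation added three slower-growing patient lines.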

astro = control astrocytes; assay: as above; conditions: viability, ATP luminescence, 48 h; series mostly up to 45.9 µM
How it was run: as §1

[2] = biological target: Nuclear receptor subfamily 1 group I member 2 (Rattus norvegicus) (UniProt Q9R1A7); assay: qHTS assay for small molecule activators of the rat pregnane X receptor (rPXR) signaling pathway (AID 651751; call rule not given here; note: 0% is about no effect); conditions: rPXR reporter cells, luciferase (One-Glo), 24 h
Nuclear receptor subfamily 1 group I member 2 (Rattus norvegicus), sequence (Q9R1A7 whole entry, looked up): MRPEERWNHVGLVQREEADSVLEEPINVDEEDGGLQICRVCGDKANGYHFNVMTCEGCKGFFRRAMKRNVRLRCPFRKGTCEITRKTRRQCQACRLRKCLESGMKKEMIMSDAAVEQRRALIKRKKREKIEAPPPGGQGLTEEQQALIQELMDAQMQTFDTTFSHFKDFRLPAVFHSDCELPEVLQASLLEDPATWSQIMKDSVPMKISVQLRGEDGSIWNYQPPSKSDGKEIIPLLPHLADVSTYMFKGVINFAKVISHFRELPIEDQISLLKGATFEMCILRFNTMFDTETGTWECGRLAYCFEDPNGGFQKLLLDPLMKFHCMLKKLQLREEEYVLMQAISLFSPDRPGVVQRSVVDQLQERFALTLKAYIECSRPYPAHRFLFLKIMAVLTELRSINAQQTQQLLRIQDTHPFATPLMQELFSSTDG

[3] = qHTS assay for small molecule activators of the human pregnane X receptor (PXR) signaling pathway (AID 720659; call rule not given here; note: 0% is about no effect); conditions: DPX-2 HepG2 CYP3A4-luciferase, 24 h; series mostly up to 92.3 µM
[4] = at 45.9 µM (top of the series), tumour line B
[5] = at 45.9 µM (top of the series), tumour line D
[6] = at 46.1 µM (top of the series), tumour line C

C=CCN1C[C@H](C(=O)N(CCCN(C)C)C(=O)NCC)C[C@@H]2c3cccc4[nH]cc(c34)C[C@H]21
inactive: activity, negative = cell killing [1, 4] -13.1% | outcome (astro)

CCCCCCCCCCOc1cc2c(=O)c(C(=O)OCC)c[nH]c2cc1OCC
inactive: activity, negative = cell killing [1, 4] 2.17% | activity, negative = cell killing [1, 5] -20.1% | activity, negative = cell killing [1, 6] -26.1% | outcome (astro)

CC(=O)Nc1cccc(O)c1
inactive: activity, negative = cell killing [1, 4] -7.47% | activity, negative = cell killing [1, 5] -9.18% | activity, negative = cell killing [1, 6] -17.1% | max response [2] -4.25% | outcome [3]

CC(=O)Nc1ccc(OCCOCCOc2ccc(NC(C)=O)cc2)cc1
inactive: activity, negative = cell killing [1, 4] -5.83% | activity, negative = cell killing [1, 6] -16.3% | outcome (astro)

C[C@@H](c1ncncc1F)C(O)(Cn1cncn1)c1ccc(F)cc1F (stereo partly specified)
inactive: activity, negative = cell killing [1, 4] -6.32% | activity, negative = cell killing [1, 5] -23.3% | activity, negative = cell killing [1, 6] 6.65% | outcome (astro)

Cc1ccsc1C(=CCCN1CCC[C@@H](C(=O)O)C1)c1sccc1C
inactive: activity, negative = cell killing [1, 4] -2.91% | activity, negative = cell killing [1, 5] -7.39% | activity, negative = cell killing [1, 6] 2.1% | outcome (astro)

O=S1(=O)OC(c2ccc(O)cc2)(c2ccc(O)cc2)c2ccccc21
inactive: activity, negative = cell killing [1, 4] -17.4% | activity, negative = cell killing [1, 5] -14.4% | activity, negative = cell killing [1, 6] 11.5% | outcome (astro)
